Only some compounds are listed: those with a hit (about 2.7% of all), similar ones and a draw of the others.
ATXN viability: cell viability loss in ATXN counter-screen. S2 cells (HEK-293 line with an ATXN2-luciferase reporter) viability, CellTiter-Fluor protease fluorescence, 24 h. Potency, µM (highest dose often 56.7 µM), usual class: cytotoxic. hit rate 0.49% among 400,000. AID 651635; also: nearly all actives have a fitted effect of over 40% in size
ALOX12 inh: blocks human arachidonate 12S-lipoxygenase; P18054; purified 12hLO, xylenol orange hydroperoxide absorbance; Potency, µM (titrated, usually from 108 µM), most hits filed as inhibitors; hit rate 1.1% among 580,000; AID 1671190
Target sequence (P18054 whole entry, looked up): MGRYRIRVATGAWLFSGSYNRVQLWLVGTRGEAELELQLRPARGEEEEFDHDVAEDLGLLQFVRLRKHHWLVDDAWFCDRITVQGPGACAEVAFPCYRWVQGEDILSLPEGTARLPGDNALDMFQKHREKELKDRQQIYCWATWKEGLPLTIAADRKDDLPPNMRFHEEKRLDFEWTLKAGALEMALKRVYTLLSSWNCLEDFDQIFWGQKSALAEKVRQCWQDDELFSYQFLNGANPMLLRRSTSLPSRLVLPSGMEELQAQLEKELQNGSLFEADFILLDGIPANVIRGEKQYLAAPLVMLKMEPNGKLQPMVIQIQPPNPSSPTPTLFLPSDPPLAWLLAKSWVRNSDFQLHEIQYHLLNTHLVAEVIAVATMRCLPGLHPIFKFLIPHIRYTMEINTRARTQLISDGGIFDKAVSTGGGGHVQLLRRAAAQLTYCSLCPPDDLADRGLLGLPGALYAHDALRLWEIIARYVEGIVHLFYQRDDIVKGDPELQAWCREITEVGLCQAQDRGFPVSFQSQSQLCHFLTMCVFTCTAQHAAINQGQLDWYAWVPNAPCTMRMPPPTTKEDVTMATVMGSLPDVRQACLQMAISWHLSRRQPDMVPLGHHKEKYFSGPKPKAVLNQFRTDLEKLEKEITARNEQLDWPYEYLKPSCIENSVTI
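Purified human 12hLO (150 nM final) in 25 mM Hepes, 0.01% Triton X-100, pH 7.0 was preincubated 15 min at room temperature with compound. Then 40 uM arachidonic acid was added, 30 min. Hydroperoxide was read by Fe-XO absorbance ratio 573/405 nm.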
ATXN2 expr inh: inhibitors of ATXN2 expression; HEK-293 ATXN2-luciferase reporter, luminescence, 24 h; Potency, µM (highest dose often 57 µM), actives largely listed as inhibitors; hit rate 0.72% among 360,000; also: nearly all actives have a fitted effect of over 55% in size
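qHTS (up to 57 uM final) was run with 24 h compound exposure of reporter cells at 37 °C. Each well was multiplexed: SteadyGlo luminescence measured ATXN2-luciferase expression after a fluorogenic Gly-Phe-AFC viability readout (25 uM final).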
HepG2 tox: counter-screen for TGF-b inhibitors: cytotoxicity in HepG2 cells; AID 588856; HepG2 CAGA-GFP viability, ATP luminescence, 18 h; hit rate 0.76% among 410,000; Potency, µM (top dose mostly 46.1 µM), usual class: cytotoxic
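CellTiter-Glo luminescence gave cytotoxicity after 18 hours at 37 degrees C. The cells were HepG2 CAGA-GFP in 1% FBS DMEM, stimulated with 500 pg/mL TGF-beta after compound addition. %Activity was normalised to no-cell wells (complete cell-killing) and DMSO (no toxicity), and curves were fitted and classified.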
TGFb inhibitor: blocks TGF-b signaling. HepG2 CAGA-GFP TGF-b/SMAD3 reporter, GFP fluorescence, 18 h; TGF-beta stimulated, 500 pg/mL final. Potency, µM (series often up to 46.1 µM), actives largely listed as inhibitors. hit rate 1.2% among 410,000; also: nearly all actives have a fitted effect of over 65% in size
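Cell-based qHTS in HEPG2 carrying a CAGA-GFP Smad reporter; compounds added before 500 pg/mL final TGF-beta, 18 h incubation at 37 degrees C, GFP fluorescence quantified per cell by imaging cytometry.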
A number is an active result; . = inactive; ? = inconclusive; / = not tested or not shown; [ ] = another dose, or the depositor's remark. Calls follow the shape of the dose curve; as a rule, active = well fitted curve in the direction sought with a large enough effect; inconclusive = small, poorly fitted or top-dose-only effect, or another doubt; inactive = no such curve, though single readings can be large; an effect the other way counts as inactive or inconclusive.

SMILES	ATXN viability	ALOX12 inh	ATXN2 expr inh	HepG2 tox	TGFb inhibitor
OC12CC3CC(C1)CC(NCc1cccs1)(C3)C2	/	.	/	/	/
Brc1cnc2nc(SCc3nc4ccccc4[nH]3)[nH]c2c1	.	.	24µM	.	.
COCCNC(=S)N1CCC2CC1c1cc(-c3ccc4c(c3)OCO4)ccc12 (configuration not stated)	.	28.2µM	.	.	?
CCOc1ccc(NC(=O)c2c(NCc3cccnc3)sc3c2CCC(C)C3)cc1 (configuration not stated)	/	39.8µM	/	.	12.6µM
COCCOC1CCOC2(CCN(C(=O)Cc3cccc(C)c3)CC2)C1 (configuration not stated)	/	.	/	/	/
COc1ccc(/C=N/NC(=O)c2ccn[nH]2)cc1COc1ccc(F)cc1	.	.	.	.	.
CN(Cc1cnc2nc(N)nc(N)c2n1)c1ccc(C(=O)NC(CCC(=O)O)C(=O)O)c2ccccc12 (configuration not stated)	.	.	?	.	.
CCCCS(=O)(=O)c1oc(-c2ccc(F)cc2)nc1S(=O)(=O)c1ccc(C)cc1	/	.	/	3.5µM	4.5µM
CC1CCCC(N2CCN(Cc3ccc(Cl)cc3)CC2)C1 (configuration not stated)	/	0.79µM	/	/	/
CN1CCCCc2c1nc1ccccc1c2N (tested in a mixture with another compound)	.	.	.	.	.
COc1cccc(Nc2nc3ccc(OC)cc3s2)c1	.	.	/	.	.
CC(C)NC(=O)Cn1cccc1-c1nc(-c2ccc(Cl)cc2)no1	/	.	/	/	/
O=C(O)/C=C/c1cc(Br)c(-c2ccc(Cl)cc2Cl)o1	/	39.8µM	/	/	/
CN(C)CCCN(C(=O)c1cccc(C(F)(F)F)c1)c1nc2ccc(F)cc2s1	/	35µM	/	/	/
Cc1[nH]nc2ccc(-c3cncc(OC[C@@H](N)Cc4ccccc4)c3)cc12	/	7.69µM	3.06µM	/	/
Cc1ccccc1OCCOC(=O)c1c(-c2ccccc2)noc1C	.	.	.	.	.
O=C(NCc1ccccc1S(=O)(=O)N1CCOCC1)c1cccc(Br)c1	/	.	/	/	/
Cc1ccccc1NC(=O)CNc1nc(Nc2ccccc2)nc(Nc2ccccc2)n1	/	16µM	/	/	/
O=C(Oc1coc(CSc2ncccn2)cc1=O)c1cccc([N+](=O)[O-])c1	.	?	.	.	.
CC(C)(CO)NCc1cc(=O)oc2cc3c(cc12)CCC3	/	.	/	/	/
C(=C\c1sc(Nc2ccccc2)n[n+]1-c1ccccc1)/c1ccccc1	.	50µM	.	.	.
CCC1C/C(=C\c2cccnc2)C(=O)/C(=C/c2cccnc2)C1 (configuration not stated)	/	.	14µM	10µM	4µM
Cc1oc(C23CC4CC(CC(C4)C2)C3)cc1C(=O)NC1CCOC1=O (configuration not stated)	/	.	/	/	/
O=C(/C=C/c1ccsc1)c1ccc(O)cc1	/	50.1µM	/	/	/
C=C1C(=O)OC2C=C(CO)CCC=C(CO)CC(OC(=O)C(C)C)C12 (configuration not stated)	?	.	?	.	16µM
SMILES	ATXN viability	ALOX12 inh	ATXN2 expr inh	HepG2 tox	TGFb inhibitor
C[C@H](c1ccccc1)N1C[C@H](COCc2ccccc2)Oc2cc(N3CC[C@H](N(C)C)C3)ccc2S1(=O)=O	16µM	?	?	/	/
CCOC(=O)c1c(NC(C)=O)sc2c1CCN(Cc1ccccc1)C2	.	.	.	.	.
CN(C)Cc1ccc(CNC(=O)c2nn(-c3ccc(F)cc3)c3c2CCC3)cc1	/	.	/	/	/
CC(=O)Oc1c(C)c(OC(C)=O)c2c(c1C(C)=O)OC1CC(=O)C(C(C)=O)=C(O)C21C (configuration not stated)	.	28µM	/	.	.
CC(C)(C)c1cc(C(=O)OCCN2CCCCC2)cc(C(C)(C)C)c1	/	7.1µM	/	/	/
CCN(CC)c1ccc2c(c1)oc(=O)c1c(Cl)cc(=O)oc12	?	/	?	14µM	?
O=C1Nc2cc(C(=O)NCCCN3CCCC3)ccc2S/C1=C/c1cccc(Cl)c1	?	?	/	15.8µM	?
CC(C)c1ccc(/C=C/C(=O)NC(=S)Nc2ccc(CN3CCOCC3)cc2)cc1	?	39.8µM	.[11.3 µM]	.	?
CCc1c(C)sc(NC(=O)OC)c1C#N	/	25µM	/	/	/
COc1ccc(C2c3ccc4ccccc4c3Oc3ncn(CCO)c(=N)c32)cc1 (configuration not stated)	?	/	?	.	.
O=C(CS(=O)c1ccccc1[N+](=O)[O-])Oc1ccc(Br)cc1 (configuration not stated)	.	.	.	.	.
COc1ccc(NC(=S)N/N=C/c2cccn2Cc2ccc(F)cc2)cc1	.	?	.	.	.
CCOc1cc(C(=O)Nc2cnc3ccccc3c2)ccc1OC	/	.	/	/	/
COC[C@H](NC(=O)c1cnc(C)s1)C(=O)N[C@@H](COC)C(=O)N[C@@H](Cc1ccccc1)C(=O)[C@@]1(C)CO1	/	.	0.22µM	/	/
CCCCOc1ccc(Br)cc1CSC(=N)N	?	?	?	.	20µM
COc1ccccc1Cn1c(=S)[nH]c2cc(C(=O)N3CCCC3)ccc2c1=O	.	44.7µM	.	.	.
CCOc1ccccc1C(=O)N(C)Cc1cc2cc(OC)ccc2[nH]c1=O	?	.	.	.	.
Clc1ccc(CN2CCCCCC2)cc1	.	0.79µM	.	.	.
O=C(O)c1cccc(Nc2cc(Cl)c3nonc3c2[N+](=O)[O-])c1	?	?	/	.	.
CC1C(=O)N(Cc2cn(Cc3ccco3)nn2)CCS(=O)(=O)N1Cc1ccc(-c2ccccc2Cl)cc1 (configuration not stated)	11µM	?	.	.	?
COc1cc(O)oc1C=Nc1ccc(Cl)cc1	.	.	.	.	.
NC(=NCc1ccccc1)NN=Cc1ccnc2ccccc12	?	13µM	.	.	?
CCCCNc1cc(NC2CCCCC2)c2c3c(onc13)-c1ccccc1C2=O	.	.	.	.	.
S=C(NCCc1ccccc1)N1CCC2CC1c1cc(-c3ccc4c(c3)OCO4)ccc12 (configuration not stated)	?	28.2µM	.	.	?
Cc1c(C(=O)Nc2ccc3c(c2)OCCO3)sc2nc(-c3ccccc3)cn12	/	.	32µM	.	.
O=C1C(=O)c2c(ccc3ccccc23)-c2ccccc21	5.01µM	.	3.16µM	.	?
O=C(NCc1cccs1)c1cc(-c2ccccc2)nc2ccccc12	?	.	.	.	.
Cc1cc(C)c(NC(=O)c2nc3ccccc3nc2N2CCOCC2)c(C)c1	/	.	/	/	/
CC(=O)N1CCc2c(sc(NC(=O)Cc3ccc(F)cc3)c2C(N)=O)C1	.	.	/	11µM	.
CCCC[n+]1ccn(C2=C([O-])c3ccccc3C(=O)/C2=N\S(=O)(=O)c2ccc(Br)cc2)c1	?	.	.	.	6.3µM

Screening results deposited in PubChem by National Center for Advancing Translational Sciences (NCATS).
